Key:
Assay in all cases: log2 ratio of Biotin-Ahx-Ub-VS probe labelling (fragment/DMSO); higher = less target engagement (more negative = stronger competition), active = hit call of the paper (q ≤ 0.05, log2 ratio ≤ -1)
Conditions in all cases: compound concentration: 200 uM; treatment time: 3 h
USP19 = target: T1, USP19 (UniProt O94966)
T1 sequence (whole entry): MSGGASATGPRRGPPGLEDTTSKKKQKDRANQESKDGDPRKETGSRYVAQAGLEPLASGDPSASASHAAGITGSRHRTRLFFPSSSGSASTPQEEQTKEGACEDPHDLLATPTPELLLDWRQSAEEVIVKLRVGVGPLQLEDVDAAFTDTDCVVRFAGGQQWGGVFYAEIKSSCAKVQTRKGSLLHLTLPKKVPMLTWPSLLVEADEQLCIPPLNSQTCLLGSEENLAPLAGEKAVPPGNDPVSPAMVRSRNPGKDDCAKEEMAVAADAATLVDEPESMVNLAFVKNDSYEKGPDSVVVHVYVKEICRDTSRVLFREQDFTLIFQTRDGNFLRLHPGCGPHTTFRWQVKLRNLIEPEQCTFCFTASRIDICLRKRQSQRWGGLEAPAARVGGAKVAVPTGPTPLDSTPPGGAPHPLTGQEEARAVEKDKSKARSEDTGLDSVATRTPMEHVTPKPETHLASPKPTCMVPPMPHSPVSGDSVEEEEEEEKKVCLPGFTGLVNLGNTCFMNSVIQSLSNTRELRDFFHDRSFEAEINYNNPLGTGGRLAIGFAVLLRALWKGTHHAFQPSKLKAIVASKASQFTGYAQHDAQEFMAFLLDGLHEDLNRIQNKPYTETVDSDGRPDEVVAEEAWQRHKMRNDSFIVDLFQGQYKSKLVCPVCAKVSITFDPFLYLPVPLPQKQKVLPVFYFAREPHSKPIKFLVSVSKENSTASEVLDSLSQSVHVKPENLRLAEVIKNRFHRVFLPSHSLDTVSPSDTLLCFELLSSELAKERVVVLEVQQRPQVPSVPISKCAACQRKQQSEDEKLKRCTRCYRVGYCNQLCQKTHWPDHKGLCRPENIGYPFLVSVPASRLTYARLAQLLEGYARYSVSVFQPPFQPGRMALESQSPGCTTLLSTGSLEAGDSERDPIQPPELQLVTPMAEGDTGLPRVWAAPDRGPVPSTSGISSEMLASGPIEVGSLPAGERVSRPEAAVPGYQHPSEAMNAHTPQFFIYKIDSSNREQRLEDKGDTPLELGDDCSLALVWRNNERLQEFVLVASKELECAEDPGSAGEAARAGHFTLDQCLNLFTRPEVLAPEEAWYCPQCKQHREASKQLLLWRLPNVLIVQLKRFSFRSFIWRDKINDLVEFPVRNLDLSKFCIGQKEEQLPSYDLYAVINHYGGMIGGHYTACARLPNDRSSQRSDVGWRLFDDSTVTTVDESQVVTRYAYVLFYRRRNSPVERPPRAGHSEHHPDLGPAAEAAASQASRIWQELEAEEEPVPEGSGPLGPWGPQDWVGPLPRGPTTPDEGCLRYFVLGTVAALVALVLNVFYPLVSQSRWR
Outline: (§1)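 Each value is an average log2 ratio of fragment to vehicle, tested by unpaired t-test. The underlying Spectronaut label-free quantities were global-median-normalised, and only proteins with ≥2 unique peptides were included. Triplicate HEK293T lysate samples (495 µg) were exposed to fragment at 200 µM or vehicle for 3 h, then to Biotin-Ahx-Ub-VS at 0.5 µM final for 1 h, before NeutrAvidin enrichment of labelled DUBs, LysC and trypsin digestion, and diaPASEF LC-MS/MS.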

USP24 = USP24 (UniProt Q9UPU5)
Sequence of USP24 (Q9UPU5 whole entry): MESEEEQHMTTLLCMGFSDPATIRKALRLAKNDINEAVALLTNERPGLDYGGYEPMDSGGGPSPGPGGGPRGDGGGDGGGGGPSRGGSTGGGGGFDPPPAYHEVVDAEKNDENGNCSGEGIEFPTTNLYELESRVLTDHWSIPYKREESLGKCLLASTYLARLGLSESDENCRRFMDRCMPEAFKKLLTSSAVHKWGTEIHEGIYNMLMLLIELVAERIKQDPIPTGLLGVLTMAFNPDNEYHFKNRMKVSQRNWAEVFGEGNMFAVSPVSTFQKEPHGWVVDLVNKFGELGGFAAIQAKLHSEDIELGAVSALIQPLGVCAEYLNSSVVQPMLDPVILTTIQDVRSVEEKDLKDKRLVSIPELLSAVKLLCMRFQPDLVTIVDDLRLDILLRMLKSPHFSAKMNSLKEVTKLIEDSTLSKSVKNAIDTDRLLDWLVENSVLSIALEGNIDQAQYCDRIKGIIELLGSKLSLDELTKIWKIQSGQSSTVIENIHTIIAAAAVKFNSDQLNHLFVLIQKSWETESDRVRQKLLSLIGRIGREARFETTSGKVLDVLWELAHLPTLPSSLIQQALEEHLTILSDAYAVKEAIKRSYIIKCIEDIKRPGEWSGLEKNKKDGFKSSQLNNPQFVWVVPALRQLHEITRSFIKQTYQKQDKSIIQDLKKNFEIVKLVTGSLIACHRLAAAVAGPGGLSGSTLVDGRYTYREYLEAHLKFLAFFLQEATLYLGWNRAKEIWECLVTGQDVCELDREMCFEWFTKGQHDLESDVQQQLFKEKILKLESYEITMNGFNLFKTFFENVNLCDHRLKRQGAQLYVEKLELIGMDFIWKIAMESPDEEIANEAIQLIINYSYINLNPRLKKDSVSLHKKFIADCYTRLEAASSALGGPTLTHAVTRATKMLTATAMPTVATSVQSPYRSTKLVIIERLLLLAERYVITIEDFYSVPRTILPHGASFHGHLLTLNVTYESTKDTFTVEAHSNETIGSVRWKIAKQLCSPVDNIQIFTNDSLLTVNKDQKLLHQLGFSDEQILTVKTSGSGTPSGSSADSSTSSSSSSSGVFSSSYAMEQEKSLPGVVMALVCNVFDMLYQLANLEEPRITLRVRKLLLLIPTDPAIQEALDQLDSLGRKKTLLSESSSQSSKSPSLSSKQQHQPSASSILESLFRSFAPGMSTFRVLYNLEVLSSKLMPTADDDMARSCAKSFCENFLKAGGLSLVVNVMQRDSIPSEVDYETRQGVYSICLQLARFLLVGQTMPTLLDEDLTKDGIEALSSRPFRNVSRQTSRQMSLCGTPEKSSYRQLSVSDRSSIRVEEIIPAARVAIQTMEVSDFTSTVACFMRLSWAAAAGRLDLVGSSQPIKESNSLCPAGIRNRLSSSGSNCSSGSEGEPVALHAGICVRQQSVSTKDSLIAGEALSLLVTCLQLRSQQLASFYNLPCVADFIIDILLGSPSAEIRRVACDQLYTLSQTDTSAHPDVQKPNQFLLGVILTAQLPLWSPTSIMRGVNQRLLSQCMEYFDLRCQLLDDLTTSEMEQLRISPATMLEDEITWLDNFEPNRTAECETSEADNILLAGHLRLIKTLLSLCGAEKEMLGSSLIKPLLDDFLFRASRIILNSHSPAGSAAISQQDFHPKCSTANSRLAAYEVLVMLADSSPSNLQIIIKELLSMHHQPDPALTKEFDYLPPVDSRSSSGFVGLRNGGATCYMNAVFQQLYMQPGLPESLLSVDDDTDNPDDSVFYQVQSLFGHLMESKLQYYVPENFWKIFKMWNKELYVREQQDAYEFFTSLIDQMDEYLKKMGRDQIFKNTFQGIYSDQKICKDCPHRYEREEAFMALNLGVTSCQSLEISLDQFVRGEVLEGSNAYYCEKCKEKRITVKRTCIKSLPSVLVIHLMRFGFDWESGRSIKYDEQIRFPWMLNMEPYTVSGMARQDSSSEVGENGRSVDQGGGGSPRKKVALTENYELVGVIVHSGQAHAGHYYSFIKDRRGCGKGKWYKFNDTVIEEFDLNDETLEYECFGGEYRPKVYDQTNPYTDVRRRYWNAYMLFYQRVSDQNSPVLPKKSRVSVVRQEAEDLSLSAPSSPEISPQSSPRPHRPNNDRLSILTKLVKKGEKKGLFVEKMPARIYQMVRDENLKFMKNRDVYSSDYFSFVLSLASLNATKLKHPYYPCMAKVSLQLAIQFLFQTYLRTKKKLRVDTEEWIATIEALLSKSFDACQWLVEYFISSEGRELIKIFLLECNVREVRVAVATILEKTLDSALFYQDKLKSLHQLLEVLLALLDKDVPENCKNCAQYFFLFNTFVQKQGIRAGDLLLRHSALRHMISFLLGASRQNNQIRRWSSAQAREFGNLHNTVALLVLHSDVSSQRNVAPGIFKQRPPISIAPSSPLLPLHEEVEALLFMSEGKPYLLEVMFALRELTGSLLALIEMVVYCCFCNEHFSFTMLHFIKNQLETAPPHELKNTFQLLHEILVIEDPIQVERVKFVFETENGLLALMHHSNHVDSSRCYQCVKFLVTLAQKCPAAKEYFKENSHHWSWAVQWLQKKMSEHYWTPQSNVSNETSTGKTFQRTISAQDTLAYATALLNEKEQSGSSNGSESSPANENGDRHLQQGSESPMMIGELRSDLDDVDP
Outline: as §1

USP25 = target: T2, USP25 (UniProt Q9UHP3)
T2 sequence (whole entry): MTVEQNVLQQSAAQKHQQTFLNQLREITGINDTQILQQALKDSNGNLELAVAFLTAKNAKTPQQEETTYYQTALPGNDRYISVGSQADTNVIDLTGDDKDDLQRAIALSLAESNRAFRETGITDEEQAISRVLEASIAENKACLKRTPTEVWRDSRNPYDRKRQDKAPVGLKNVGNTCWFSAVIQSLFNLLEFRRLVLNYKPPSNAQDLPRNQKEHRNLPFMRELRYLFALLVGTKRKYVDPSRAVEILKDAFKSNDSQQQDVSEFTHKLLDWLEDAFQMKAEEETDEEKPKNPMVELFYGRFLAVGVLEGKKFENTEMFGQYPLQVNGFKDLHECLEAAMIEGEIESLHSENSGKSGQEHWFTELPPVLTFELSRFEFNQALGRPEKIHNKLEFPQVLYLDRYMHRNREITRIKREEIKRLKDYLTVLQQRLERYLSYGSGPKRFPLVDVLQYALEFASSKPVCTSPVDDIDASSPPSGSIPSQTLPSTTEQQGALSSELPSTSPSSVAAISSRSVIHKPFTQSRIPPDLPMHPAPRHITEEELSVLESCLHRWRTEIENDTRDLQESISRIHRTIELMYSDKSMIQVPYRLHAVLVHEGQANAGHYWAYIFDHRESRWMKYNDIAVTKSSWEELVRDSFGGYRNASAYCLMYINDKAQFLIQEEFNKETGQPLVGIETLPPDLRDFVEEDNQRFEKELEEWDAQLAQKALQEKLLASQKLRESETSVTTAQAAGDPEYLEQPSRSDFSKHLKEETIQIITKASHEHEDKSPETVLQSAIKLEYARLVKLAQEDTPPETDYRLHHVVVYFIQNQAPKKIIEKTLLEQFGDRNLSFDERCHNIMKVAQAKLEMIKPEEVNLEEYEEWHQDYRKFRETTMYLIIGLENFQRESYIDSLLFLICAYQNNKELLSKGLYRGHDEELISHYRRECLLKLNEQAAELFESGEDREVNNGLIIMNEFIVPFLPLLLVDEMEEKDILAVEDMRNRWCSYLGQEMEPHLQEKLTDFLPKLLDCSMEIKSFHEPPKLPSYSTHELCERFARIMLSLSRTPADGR
Outline: as §1

USP28 = target: T3, USP28 (UniProt Q96RU2)
T3 sequence (whole entry): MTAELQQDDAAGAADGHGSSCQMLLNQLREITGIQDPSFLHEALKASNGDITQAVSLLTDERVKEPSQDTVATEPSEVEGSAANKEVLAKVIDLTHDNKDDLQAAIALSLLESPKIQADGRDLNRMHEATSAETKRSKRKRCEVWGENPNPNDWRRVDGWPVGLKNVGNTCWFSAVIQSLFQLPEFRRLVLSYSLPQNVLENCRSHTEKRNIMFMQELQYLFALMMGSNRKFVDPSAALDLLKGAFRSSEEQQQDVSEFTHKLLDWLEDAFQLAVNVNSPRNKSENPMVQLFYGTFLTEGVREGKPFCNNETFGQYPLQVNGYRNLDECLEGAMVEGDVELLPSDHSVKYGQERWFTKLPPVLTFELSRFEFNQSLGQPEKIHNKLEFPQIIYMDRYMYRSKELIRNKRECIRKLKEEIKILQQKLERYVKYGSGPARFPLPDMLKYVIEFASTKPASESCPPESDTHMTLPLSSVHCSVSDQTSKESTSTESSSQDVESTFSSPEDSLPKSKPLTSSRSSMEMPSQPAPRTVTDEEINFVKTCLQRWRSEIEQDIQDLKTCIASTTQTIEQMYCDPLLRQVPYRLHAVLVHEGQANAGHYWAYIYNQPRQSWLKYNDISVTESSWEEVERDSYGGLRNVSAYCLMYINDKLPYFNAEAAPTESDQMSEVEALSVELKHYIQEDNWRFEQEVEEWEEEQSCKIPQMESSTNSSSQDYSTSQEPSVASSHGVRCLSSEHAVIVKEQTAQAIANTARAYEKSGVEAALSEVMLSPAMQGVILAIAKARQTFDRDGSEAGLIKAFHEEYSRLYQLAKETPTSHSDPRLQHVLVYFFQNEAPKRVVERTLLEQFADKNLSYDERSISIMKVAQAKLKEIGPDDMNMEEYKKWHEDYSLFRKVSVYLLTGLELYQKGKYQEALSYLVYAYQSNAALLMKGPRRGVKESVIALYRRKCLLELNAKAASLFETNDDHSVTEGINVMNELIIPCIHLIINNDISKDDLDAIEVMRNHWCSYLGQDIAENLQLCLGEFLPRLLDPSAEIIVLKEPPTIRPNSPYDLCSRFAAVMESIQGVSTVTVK
Outline: as §1

Measured: log2 ratio of Biotin-Ahx-Ub-VS probe labelling

Cc1ccc(CN(CCO)C(=O)CCl)cc1
inactive: USP19 -0.37 | USP24 -0.445 | USP25 -0.431 | USP28 -0.569
